Screening data: PubChem, National Center for Advancing Translational Sciences (NCATS)
Pf growth 96h = P. falciparum growth inhibition at 96 hour, primary screen for plastid delayed-death inhibitors; P. falciparum luciferase reporter growth, 96 h; Potency, µM (series often up to 28.7 µM), hits mostly inhibitors; hit rate 6.9% among 320,000; active = well fitted inhibition curve with a large enough effect; inconclusive = small, poorly fitted or top-dose-only effect, or another doubt; inactive = no such curve, though single readings can be large or run the other way
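Plates of compound plus infected erythrocytes (2% hematocrit, 0.05% parasitemia final) incubate 96 hours, 37 C, 5% CO2. Detection reagent added; reduced luminescence from the parasites' luciferase reporter flags inhibition.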
Shiga toxin inh = inhibitors of Shiga toxin in Vero cells | Vero cells, Shiga toxin protein synthesis inhibition reporter | inhibition, % at 38.7 µM | hit rate 9.2% among 290,000; in the data active = inhibition mostly above about 28%, no sharp cut-off; inactive = mostly below about 43%
CHX counter = counter-screen hit for Shiga toxin inhibitors, cycloheximide | cell reporter, cycloheximide protein synthesis inhibition counterscreen | max response, % | hit rate 12% among 300,000 | AID 2314; in the data active = max response mostly above about 13%, no sharp cut-off; inactive = mostly below about 14%; also: read at 38.3 µM for the half of the compounds with a filed dose
Pf growth 48h = P. falciparum growth inhibition at 48 hours (one generation); P. falciparum luciferase growth in erythrocytes, 48 h; Potency, µM (top dose mostly 28.7 µM), actives largely listed as inhibitors; hit rate 5.9% among 310,000; AID 504832; active = well fitted inhibition curve with a large enough effect; inconclusive = small, poorly fitted or top-dose-only effect, or another doubt; inactive = no such curve, though single readings can be large or run the other way
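Luminescence readout; reporter = integrated firefly luciferase in P. falciparum. RBC culture at 2% hematocrit, 0.1% parasitemia final, 37 C/5% CO2; decreased signal taken as growth inhibition.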
NS1 inh = inhibitors of influenza NS1 protein function | AID 2326 | hit rate 0.4% among 270,000 | Potency, µM (top dose mostly 46.1 µM); also: actives are rising curves; nearly all actives have a fitted effect of over 50% in size
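Read-out: OD600 growth recovery of NS1-expressing budding yeast. Cells grown overnight at 30C in -URA glucose medium, washed, resuspended and diluted 1:100 in 2% galactose assay medium, pH 6.0. Same strain lacking NS1 served as positive control.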
SARS PLpro yeast = inhibitors of SARS-CoV papain-like protease in yeast; S. cerevisiae expressing SARS-CoV PLpro, growth rescue; Potency, µM (series often up to 32.9 µM), actives largely listed as activators; hit rate 0.19% among 330,000; also: nearly all actives have a fitted effect of over 55% in size
Of the large screens only hits and unclear results are named; the others gave an inactive call. A selection: hits, their analogues and other compounds. The true share with any hit is near 21%. Unless noted, calls follow the shape of the full dose curve.

Cc1cc(/C=N\NC(=O)COc2cccc3cccnc23)c(C)n1-c1ccc(Br)cc1	Pf growth 96h 2.3µM, Pf growth 48h 5.9µM
CC(=O)c1sc(N/N=C\c2ccccc2O)nc1C	CHX counter 30
O=C(O)c1cccc(NC(=O)c2ccc3c(c2)C(=O)N(c2cccc([N+](=O)[O-])c2)C3=O)c1	Pf growth 96h 5.86µM
OCC1CCCN(C(=S)NCCc2ccccc2)C1 (configuration not stated)	CHX counter 33, NS1 inh inconclusive
Cc1cccc(N=Nc2ccc(O)c3ncccc23)c1	Pf growth 96h inconclusive, Shiga toxin inh active, CHX counter 45.6, Pf growth 48h 1.85µM (no result: SARS PLpro yeast)
CC(C)c1ccc(NC(=O)COc2ccc(C3SCCS3)cc2)cc1	none
Cc1cccc2nc(CSc3ncccc3C(=O)O)cn12	none (no result: NS1 inh)
CCOc1ncccc1C(=O)OC(C)C(=O)NC(=O)NC1CCCCC1 (configuration not stated)	Pf growth 96h inconclusive (no result: NS1 inh)
C=CCN=c1scc(-c2ccc(F)cc2)n1/N=C/c1ccccn1	Pf growth 96h inconclusive, Shiga toxin inh 90.0, CHX counter 19.3, Pf growth 48h inconclusive
CCC1(c2ccc(OC)cc2)NC(=O)N(CC(=O)NC2CCCCC2C)C1=O (configuration not stated)	Pf growth 96h inconclusive (no result: Shiga toxin inh, CHX counter, NS1 inh)
CC(C)(C)N1C(=O)c2ccc(C(=O)Nc3ccc(C(=O)O)cc3)cc2C1=O	Pf growth 96h 9.28µM
O=S(=O)(c1ccc(N2CCCC2c2nc3ccccc3s2)nc1)N1CCOCC1 (configuration not stated)	Pf growth 96h 11.7µM, Pf growth 48h 10.4µM
O=c1ccn(-c2cccc(C(F)(F)F)c2)nc1-c1ccn(-c2cccc(Cl)c2)n1	Pf growth 96h inconclusive, Pf growth 48h inconclusive
Cc1ccc(-n2nc3c(c2NC(=O)c2ccc4c(c2)OCO4)CS(=O)(=O)C3)c(C)c1	Pf growth 96h 12µM
O=C(Cn1c(=O)n2ncnc2c2c3c(sc21)CCCC3)c1ccccc1	Pf growth 48h 11.7µM (no result: Pf growth 96h)
O=C(N1CCOCC1)n1cnc2ccccc21	none
COc1ccc(NC(=O)CN2CCN(S(=O)(=O)N(C)C)CC2)cc1	none (no result: Shiga toxin inh)
CC(Oc1ccc(Br)cc1)C(=O)Nc1ccc(S(=O)(=O)N(C)C2CCN(C)CC2)cc1 (configuration not stated)	Pf growth 96h inconclusive, Pf growth 48h inconclusive (no result: Shiga toxin inh, CHX counter, NS1 inh)
COc1cc(C(=O)Nc2nc3ccccc3[nH]2)ccc1OC(F)F	Shiga toxin inh 62, CHX counter 39
CCC(CC)NCc1ccc2c(c1)c1ccccc1n2CC	Pf growth 96h inconclusive, Pf growth 48h inconclusive
COc1ccc(C2=CC(c3c(C)nn(-c4ccccc4)c3Cl)n3nnnc3N2)cc1OC (configuration not stated)	Pf growth 96h inconclusive, Pf growth 48h 2.3µM
CCCOC(=O)C1=C(C)NC2=C(C(=O)CC(C)(C)C2)C1c1cccnc1 (configuration not stated)	Pf growth 96h 10µM, Pf growth 48h inconclusive
CNC(=S)N1N=C(c2ccc(C)cc2)CC1c1ccc(N(C)C)cc1 (configuration not stated)	Pf growth 96h inconclusive, CHX counter 43, Pf growth 48h inconclusive (no result: NS1 inh)
O=C(NCC1CCCO1)c1ccc(Oc2ccc([N+](=O)[O-])cc2Cl)cc1 (configuration not stated)	none
CC(=O)Nc1ccc(C)c(NS(=O)(=O)c2cccc(C(F)(F)F)c2)c1	Pf growth 96h 3.7µM, Pf growth 48h 1.9µM
Cc1noc(C)c1COc1ccc(C(=O)Nc2ccccn2)cc1	Pf growth 96h inconclusive, Shiga toxin inh 89.2, CHX counter 43.9
COc1ccc(C(=O)Nc2ccc(NC(=O)c3cccs3)cc2)cc1[N+](=O)[O-]	none
O=C(NC1CCC(=O)N(CCOc2ccccc2)CC1)OCc1ccccc1 (configuration not stated)	Pf growth 96h inconclusive
CCC1CCCCN1CCCNC(=O)CSc1nc2nc(C)c(Cc3ccc(C)cc3)c(C)n2n1 (configuration not stated)	Pf growth 48h inconclusive
C=CCn1c(SCC(=O)NCC2CCCO2)nc2scc(-c3ccccc3)c2c1=O (configuration not stated)	Pf growth 48h inconclusive
COc1cccc(C2CC(c3cccc(OC)c3)n3nc(N)nc3N2)c1 (configuration not stated)	Pf growth 96h 12µM
COc1ccccc1OCCn1cc(/C=N/n2cnnc2)c2ccccc21	Pf growth 96h inconclusive, Pf growth 48h inconclusive
NC(=O)C1(N2CCCCC2)CCN(Cc2ccc(Br)cc2)CC1	CHX counter 26
COc1cc2c(cc1NC(=O)CSc1nc3ccc(C)cc3[nH]1)oc1ccccc12	none
CC1(C)Cc2c(sc3c2c(=N)n(Cc2ccco2)c(=O)n3Cc2ccc(Cl)cc2)CO1	Pf growth 96h 10µM, Pf growth 48h 5.2µM
COC(=O)N/N=C/c1cccc([N+](=O)[O-])c1	none
